Measured values taken from PubChem BioAssay AID1452 (National Center for Advancing Translational Sciences (NCATS), 2008).
The campaign covered roughly 150,000 compounds. About 190 (0.13%) were called active. Not shown: some 2% with an inconclusive outcome. The sample holds actives, similar compounds and a random draw of the others, so the mix is not that of the screen. Unmarked numbers belong to inactive results. Calls come from the whole dose curve; as a rule, active = well fitted inhibition curve with a large enough effect; inconclusive = small, poorly fitted or top-dose-only effect; inactive = flat fitted curve, though single readings scatter.

These compounds were tested against Polyunsaturated fatty acid lipoxygenase ALOX12 (Homo sapiens) (UniProt P18054) (assay: qHTS Assay for Inhibitors of 12-hLO (12-human lipoxygenase)). Conditions: purified 12-hLO, xylenol orange hydroperoxide absorbance; series mostly up to 57.1 µM; activity change, negative = inhibition: at the top concentration.
Chain of Polyunsaturated fatty acid lipoxygenase ALOX12 (Homo sapiens) (P18054 whole entry, looked up): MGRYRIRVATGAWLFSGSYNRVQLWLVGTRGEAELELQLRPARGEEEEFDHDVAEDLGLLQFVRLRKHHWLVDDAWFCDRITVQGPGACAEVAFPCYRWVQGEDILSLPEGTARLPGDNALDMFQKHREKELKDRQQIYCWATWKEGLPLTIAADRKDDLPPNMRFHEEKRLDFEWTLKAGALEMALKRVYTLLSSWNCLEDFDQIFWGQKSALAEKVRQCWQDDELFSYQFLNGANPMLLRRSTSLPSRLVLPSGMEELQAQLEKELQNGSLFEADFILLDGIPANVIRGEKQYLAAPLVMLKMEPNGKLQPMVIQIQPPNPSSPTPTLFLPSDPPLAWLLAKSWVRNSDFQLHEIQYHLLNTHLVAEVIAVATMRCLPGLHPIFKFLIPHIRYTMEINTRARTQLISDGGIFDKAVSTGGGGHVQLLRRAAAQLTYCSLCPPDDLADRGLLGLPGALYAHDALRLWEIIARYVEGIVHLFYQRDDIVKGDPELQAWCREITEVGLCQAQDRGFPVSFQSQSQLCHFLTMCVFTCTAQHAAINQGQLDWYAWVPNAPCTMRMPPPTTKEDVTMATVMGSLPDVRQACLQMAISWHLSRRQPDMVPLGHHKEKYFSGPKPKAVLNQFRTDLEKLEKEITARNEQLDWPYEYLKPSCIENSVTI
From the text: Assay Provider: Holman, T.R., University of California, Santa Cruz Screening Center PI: Austin, C.P. Screening Center: NIH Chemical Genomics Center [NCGC] Human lipoxygenase 12hLO is a member of the closely related lipoxygenase family of enzymes which catalyze the site-specific oxidation of arachidonic acid to various hormone precursor molecules and as such is a candidate for drug development in a variety of disease areas, such as cancer and inflammation. Inhibition of 12hLO activity was screened by utilizing arachidonic acid as a substrate. The extent of hydroperoxide product formation was measured by a secondary chromogenic reaction in which xylenol orange (XO, Sigma-Aldrich, cat. number 39,818-7) reacts with the ferric ions produced from the reaction between the hydroperoxide and ferrous ions. The Fe(III)-XO complex is characterized with red-shifted absorbance at 560 nm. A purified preparation of human 12hLO was supplied by Professor Ted Holman, University of California, Santa Cruz.
Assay Protocol: Buffer: 25 mM Hepes pH 7.0, 0.01% Triton X-100. Reagents/Controls: Buffer in columns 3 and 4 as negative control (no enzyme). Substrate solution: 40 uM arachidonic acid (Sigma-Aldrich, St. Louis, MO) final concentration dispensed throughout the plate. Enzyme: 150 nM 12hLO final concentration in columns 1, 2, 5-48. Column 1 is neutral (100% activity). Column 2 contained pin-transferred titration of NDGA (nordihidroguaiaretic acid, Sigma-Aldrich, N 5023, top concentration 20 mM in DMSO, then 1:3 dilution in duplicate). (Dilution factor: 23 nL into 4 uL.) Chromogenic detection reagent (divalent iron/xylenol orange, Fe-XO): 200 uM xylenol orange plus 300 uM ferrous ammonium sulfate prepared freshly in 50 mM sulfuric acid. Assay Steps: Three uL of enzyme were dispensed to 1536-well Greiner black clear bottom plates. Compounds and controls (23 nL) were transferred via Kalypsys PinTool. The plates were incubated for 15 min at room temperature, and then 1 uL of substrate solution was added to start the reaction. After room temperature incubation for 30 minutes, 4 uL of Fe-XO solution was added to each well and the plates were incubated for 30 min. The absorbance at 405 and 573 nm were measured using ViewLux (Perkin-Elmer) High-throughput CCD imager and absorbance protocol settings. The 573-to-405 absorbance ratio was used to compute reaction progress.
% is set by controls: 0 for no effect and ±100 for the full control effect; potency is the fitted concentration of half-maximal effect.
Note: nearly all actives have a fitted effect of over 55% in size.

Row | SMILES | activity change, negative = inhibition | Potency
1 | CC1CCCCN1S(=O)(=O)c1ccc(S(=O)(=O)N(CC(=O)Nc2ccccc2)Cc2cccs2)cc1 (centres undefined) | 0.18% | 
2 | CCOc1ccc(N2C(=O)/C(=C/c3ccc(C)o3)N(C)C2=S)cc1 | -4.46% | 
3 | COc1cccc(C(=O)Nc2cc3c(cc2Br)OCCCO3)c1 | -0.158% | 
4 | CCCCC/C=C\C/C=C\CCCCCCCCCC(=O)O | 0.814% | 
5 | COC(=O)C1=NNC2(c3ccc(C)cc3)C(=O)N(c3cccc(C)c3C)C(=O)C12 (centres undefined) | inactive | 
6 | C=CC1=C2C=C(C3CC3)N(C(CO)CO)C=C2C(=O)C(C)(OC(=O)c2ccco2)C1=O (centres undefined) | 3.57% [at 11.4 µM] | 
7 | CC(C)Oc1ccc(CCc2n[nH]c(=S)n2Cc2ccccc2)cc1 |  | 31.6 µM (active)
8 | CCOC(=O)c1cnc2ccc(F)cc2c1Nc1ccc2c(c1)OCCO2 | -1.08% | 
9 | CC1=C(/C=C/C(C)=C/C=C/C(C)=C/C=C/C=C(C)/C=C/C=C(C)/C=C/C(=O)[C@]2(C)C[C@@H](O)CC2(C)C)C(C)(C)C[C@H](O)C1 | -3.45% [at 0.00818 µM] | 
10 | N#C/C=C\Oc1ccc(Cl)cc1N |  | 22.4 µM (active)
11 | COc1cc2c(cc1NC(=O)COC(=O)/C=C/c1ccccc1)oc1ccccc12 | 0.678% | 
12 | C=CC1=C2C=C(C3CC3)N(CC(C)C)C=C2C(=O)C(C)(OC(=O)c2ccco2)C1=O (centres undefined) | 0.586% [at 11.4 µM] | 
13 | CN(C)CCCNC(=S)NCc1ccc(Cl)cc1 | -4.25% | 
14 | S=C(NCc1ccc(Cl)cc1)NC12CC3CC(CC(C3)C1)C2 |  | 22.4 µM (active)
15 | CCCCC/C=C\CC1OC1CCCCCCCC(=O)O (centres undefined) | -6.12% | 
16 | COc1ccc(-c2nc3c(c4c2C[C@H](c2ccccc2)OC4)CN(C(=O)C2CC2)CC3)c(C)c1 | -3.7% [at 11.4 µM] | 
17 | O=C(NCc1cccs1)c1ccc(Br)o1 | 8.12% | 
18 | NC(=O)c1ccccc1N=Cc1ccc2ccccc2c1 | -0.382% | 
19 | Cc1nc(-c2ccccc2)cn2c1nc1ccccc12 | 0.637% | 
20 | CC(=O)c1c(N2CCN(c3ccc(F)cc3)CC2)nc(=S)n(-c2ccccc2)c1C | -1.83% | 
21 | Cc1cc(C)cc(OCC(=O)NNC(=O)CCN2C(=O)c3ccccc3C2=O)c1 | -4% | 
22 | COc1ccc(C(=O)Nc2ccc(S(=O)(=O)NC(C)C)cc2)cc1 | 4.57% | 
23 | C[C@H]1Cc2c(-c3ccccc3)nc3c(c2CO1)CN(S(=O)(=O)c1ccc(Cl)c2nonc12)CC3 | -3.11% [at 11.4 µM] | 

Row | SMILES | activity change, negative = inhibition | Potency
24 | COC(=O)c1c(NC(=O)COC(=O)[C@@H](NS(=O)(=O)c2ccccc2)C(C)C)sc2c1CCC2 | -1.84% | 
25 | COC(=O)C1=C(C(=O)OC)[C@@H]2N(Cc3ccccc3)c3ccccc3[C@@]23C[C@@H](C(=O)OC)N(S(=O)(=O)c2ccc(C(F)(F)F)cc2)C3=N1 | -1.93% [at 11.4 µM] | 
26 | CCCCS(=O)(=O)N1C2=NC(C(=O)OC)=C(C(=O)OC)[C@@H]3N(Cc4ccccc4)c4ccccc4[C@]23C[C@H]1C(=O)OC | 2.88% [at 11.4 µM] | 
27 | COc1cc(NC(=S)NCCSc2ccc(C)cc2)cc(OC)c1 |  | 20 µM (active)
28 | CCCCC/C=C\C/C=C\C/C=C\CCCCCCC(N)=O | 4.46% | 
29 | CCCCc1cc2c(s1)CCCC/C2=N/O | -1.86% | 
30 | COc1ccc(-c2nnc(SC(=O)N3c4ccccc4Sc4ccccc43)o2)cc1 |  | 14.1 µM (active)
31 | NC(=O)C[C@@H]1NC(=O)CNC(=O)c2cc([N+](=O)[O-])cc(I)c2NCCC(C(N)=O)NC1=O (some centres undefined) | -10.2% | 
32 | COc1ccc(CCNC(=O)COC(=O)C2CCCCC2)cc1 | -0.0351% | 
33 | O=C(OC1CCOC1=O)c1cccc(S(=O)(=O)Nc2ccc(F)cc2)c1 (centres undefined) | 1.87% | 
34 | COc1cc(OC)cc(C(=O)Nc2ccc(S(=O)(=O)Nc3cc(C)on3)cc2)c1 | -4.65% | 
35 | COC(=O)CC1c2ccccc2C(Cc2ccc(OC)cc2)=C(C)N1C(=O)OC (centres undefined) | 2.48% [at 11.4 µM] | 
36 | COC(=O)CCCC1=CC2=CC(=O)C(C)(OC(=O)c3cccs3)C(=O)C2=CN1c1ccc(CO)cc1 (centres undefined) | -2.32% [at 11.4 µM] | 
37 | COc1cccc(NC(=S)NCCCN2CCOCC2)c1 | -0.748% | 
38 | COc1ccc(NS(=O)(=O)c2ccc(NC(=S)NC(=O)CC(C)C)cc2)cc1 |  | 15.8 µM (active)
39 | C=C1c2cccc(OC)c2O[C@H](C(=O)OCC)[C@@H]1CCCCCC | -4.96% [at 0.00818 µM] | 
40 | CC1(C)O[C@@H]2C[C@@H]3[C@H]4C[C@@H](F)C5=CC(=O)C=C[C@]5(C)[C@@]4(F)[C@@H](O)C[C@]3(C)[C@]2(C(=O)CO)O1 | -0.431% [at 0.00818 µM] | 
41 | COc1ccc(-c2nc(-c3ccccc3)oc2Nc2ccc3ccccc3c2)cc1 | -1.22% | 
42 | COc1ccc(-c2c(C)cc3oc(=O)cc(-c4ccccc4)c3c2C)cc1OC | -1.07% [at 0.00818 µM] | 
43 | c1ccc(C2=Nc3cccc4cccc(c34)N2)cc1 | 0.53% | 
44 | COc1ccc2c(-c3ccccc3)cc(SCC(=O)N(C)C3CCS(=O)(=O)C3)nc2c1 (centres undefined) | -4.74% | 
45 | COC(=O)/C(C#N)=C/c1occc1C | -1.5% | 
46 | COc1ccc(-c2nnc(SC(C)C#N)o2)cc1 (centres undefined) | -9.79% | 

Row | SMILES | activity change, negative = inhibition | Potency
47 | CCOC(=O)C1=C(C(=O)OCC)C(C(=O)OCC)N(S(=O)(=O)C(F)(F)F)c2ccccc21 (centres undefined) | -4.37% [at 0.00818 µM] | 
48 | COC(=O)C1=C(C(=O)OC)[C@@H]2N(C)c3ccccc3[C@@]23C[C@@H](C(=O)OC)N(S(=O)(=O)c2cccs2)C3=N1 | -1.35% [at 11.4 µM] | 
49 | CCCCC/C=C\C/C=C\CCCCCCCCCC(N)=O | 1.17% | 
50 | COc1cc(NC(=O)Nc2ccc(C)cc2)cc([N+](=O)[O-])c1 | 0.524% | 
51 | CCCCC[C@H](O)/C=C/[C@@H]1[C@@H](CC(=O)CCC(=O)O)[C@@H](O)C[C@H]1O | 1.55% | 
52 | O=C1OCCN1C(=O)[C@H]1[C@H](c2ccc(Cl)cc2)C(c2cccc(Cl)c2)=NN1c1ccc(Br)cc1 | -6.33% [at 0.00818 µM] | 
53 | NS(=O)(=O)c1ccc(CNC(=O)c2ccc(Cl)cc2[N+](=O)[O-])cc1 | -2.13% | 
54 | O=C(CNCc1ccc(F)cc1)Nc1ccccc1-c1ccccc1 | -0.876% | 
55 | C=C1C2C[C@H](O)C(C)(C)[C@@]2(O)[C@H](O)C[C@]23C[C@@](C)(O)[C@H](CC[C@H]12)[C@H]3O (some centres undefined) | -0.156% | 
56 | COc1ccc(-c2nc3c(c4c2C[C@H](c2ccccc2)OC4)CN(C(=O)c2cccnc2)CC3)c(C)c1 | 1.97% [at 11.4 µM] | 
57 | COc1ccc(CCNC(=O)/C(C#N)=C2\N=C(NC(=O)c3cccs3)c3ccccc32)cc1 | 0.415% | 
58 | CC(=O)c1c(C)[nH]c(C(=O)COC(=O)c2cccc(S(=O)(=O)N(C)c3ccccc3)c2)c1C | -3.3% | 
59 | CC(=O)CC(c1ccccc1)C1C(=O)Oc2ccccc2C1=O (centres undefined) | -0.392% [at 0.00818 µM] | 
60 | CCOC(=O)N1CCN(C(=O)C2CCN(Cc3ccc(OC)cc3OC)CC2)CC1 | -2.84% | 
61 | CCn1c(=O)cc(SCC(=O)NCCC2=CCCCC2)c2ccccc21 | -12.1% | 
62 | COc1ccc(-c2nnc(SCc3cccnc3)o2)cc1 | -1.27% | 
63 | NNc1nnc(NN)c2ccccc12 | -2.71% [at 0.00818 µM] | 
64 | CCOC(=O)C1C/C(=C\C(C)=O)c2cccc(C(F)(F)F)c2O1 (centres undefined) | -1.22% [at 0.00818 µM] | 
65 | COc1cccc(-c2cc(=O)c3cc(NC(=O)c4ccc(C)cc4)ccc3[nH]2)c1 | 0.685% [at 0.00818 µM] | 
66 | CCOC(=O)c1c(NC(=O)C2(C)Cc3ccccc3C(=O)O2)sc2c1CCCC2 (centres undefined) | 15.1% | 
67 | O=[N+]([O-])c1ccccc1SNc1ccccn1 | 2.54% | 
68 | COc1ccc(-n2c(C)cc(C(=O)COC(=O)c3cc(OC)c(OC)cc3NC(=O)c3cccs3)c2C)cc1 | 1.19% | 
69 | O=C(O)CC(Cc1ccccc1)C(=O)Nc1ccc([N+](=O)[O-])cc1 (centres undefined) | -0.203% | 

Row | SMILES | activity change, negative = inhibition | Potency
70 | N#C/C(=C/c1ccc(N2CCCCC2)o1)C(=O)NCCc1c[nH]c2ccccc12 | -7.08% | 
71 | N#Cc1ccsc1NC(=O)CN1CCN(S(=O)(=O)c2cc(Cl)ccc2Cl)CC1 | -0.442% | 
72 | O=C(Cn1cnc2ccccc21)N/N=C/c1ccco1 | -2.72% | 
73 | COc1ccc([N+](=O)[O-])cc1NC(=O)C(C)OC(=O)C1c2ccccc2Oc2ccccc21 (centres undefined) | -0.718% | 
74 | CCOC(=O)C1=C(NC(=S)NC(=O)c2ccccc2)c2ccccc2CC1(C)C |  | 25.1 µM (active)
75 | C=CCNC(=S)N/N=C/c1ccc(OCc2ccccc2)cc1 | -3.94% | 
76 | Cc1ccc(C(=O)COC(=O)CCN2C(=O)C3C4CC(C(Br)C4Br)C3C2=O)cc1 (centres undefined) | -1.03% | 
77 | COC(=O)CN1C(=S)N(c2ccccc2)C(=O)C1CC(=O)Nc1ccc(Cl)cc1 (centres undefined) | -15.2% | 
78 | CC(NC(=O)CCC(=O)N1CCN(S(=O)(=O)c2ccc(Cl)cc2)CC1)c1ccccc1 (centres undefined) | -1.88% | 
79 | O=C(CSC1CC(=O)N(CCc2ccccc2)C1=O)Nc1ccc(Cl)cc1 (centres undefined) | -7.76% | 
80 | O=C(CN1CCN(c2ccc(O)cc2)CC1)NC1CCCc2ccccc21 (centres undefined) | -5.85% | 
81 | Cc1cc(N2CCOCC2)nc(-c2ccc(Br)cc2)n1 | 1.56% | 
82 | CC(=O)c1c(O)cc2n(c1=O)-c1ccc(Cl)cc1C2(C)C | 5.14% | 
83 | O=C1OCCN1C(=O)[C@H]1[C@H](c2ccc(F)cc2)C(c2ccccc2)=NN1c1ccc(Br)cc1 | -8.73% [at 0.00818 µM] | 
84 | Cn1cccc1/C=N/NC(=O)c1ccc(OC(F)(F)C(F)F)cc1 | -1.04% | 
85 | O=[N+]([O-])c1ccc(NCCCO)c(C(F)(F)F)c1 | -1.65% | 
86 | CCCCC/C=C\C/C=C\C/C=C\CCCCC(=O)NCC(=O)O | 5.86% | 
87 | Cn1cccc1/C=C1\SC(=S)N(NC(=O)c2ccc(Cl)cc2)C1=O | -12.2% | 
88 | CCCCOc1ccc(C(=O)N/C(=C/C=C/c2ccccc2)C(=O)N2CCOCC2)cc1 | -1.06% | 
89 | C[C@@H]1C(c2ccc(F)cc2)=NN(c2ccc(Br)cc2)[C@H]1C(=O)N1CCOC1=O | -4.22% [at 0.00818 µM] | 
